ST2 inh = inhibitors of human ST2 (IL1RL1) binding to IL-33, primary screen, biochemical, AlphaLISA. AID 1259354, 2018. hit rate 2.3% among 78,000. Interleukin-1 receptor-like 1 (Homo sapiens), Q01638. inhibition, % for hits at 17 µM. AlphaLISA ST2-Fc/biotin-IL-33 interaction, 1 h; in the data active means inhibition above about 30%
Target sequence (Q01638 whole entry, looked up): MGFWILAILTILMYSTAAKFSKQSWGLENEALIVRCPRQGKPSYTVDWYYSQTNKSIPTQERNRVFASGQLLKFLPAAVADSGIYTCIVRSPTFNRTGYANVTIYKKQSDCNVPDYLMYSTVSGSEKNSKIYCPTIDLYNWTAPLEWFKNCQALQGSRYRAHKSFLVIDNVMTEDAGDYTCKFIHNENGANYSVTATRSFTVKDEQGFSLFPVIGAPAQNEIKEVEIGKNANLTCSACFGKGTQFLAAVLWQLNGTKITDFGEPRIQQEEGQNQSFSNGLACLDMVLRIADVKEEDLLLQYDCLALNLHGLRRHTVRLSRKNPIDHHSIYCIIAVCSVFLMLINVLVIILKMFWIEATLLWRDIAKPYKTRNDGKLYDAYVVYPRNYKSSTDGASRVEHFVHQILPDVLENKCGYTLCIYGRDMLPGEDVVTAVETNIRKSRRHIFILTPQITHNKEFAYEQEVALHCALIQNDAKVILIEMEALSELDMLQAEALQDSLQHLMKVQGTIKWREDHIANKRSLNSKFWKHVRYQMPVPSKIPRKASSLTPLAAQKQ
Large screens that a line does not name were inactive. This excerpt belongs to a sample that is enriched for hits.

CC(C)=CC(=O)NCc1cccnc1Oc1ccc(C)nc1	none
COc1ccc(O)cc1-c1nccn1Cc1cccc(-n2cccn2)c1	none
CSc1ccc(NC(=O)c2sc3nc(-c4ccc(F)cc4)ccc3c2N)cc1	ST2 inh 44.0%
COc1ccc(-c2cc(-c3ccccc3)nc(=O)[nH]2)cc1	none
Cn1c(=O)c2c(nc(OCCc3ccccc3)n2Cc2ccccc2F)n(C)c1=O	ST2 inh 30.0%
Cc1ccc(Cl)cc1NS(=O)(=O)c1cccc2nonc12	none
Cc1[nH]c(-c2ccccc2)nc1C(=O)N1CCC(O)(CN(C)C)C1 (configuration not stated)	none
COc1ccc(CN2CCCCCC2)cc1	none
O=C(NC12CC3CC(CC(C3)C1)C2)c1ccc2c(c1)OCO2	none
COc1ccc2c(c1)N(C(=O)C(C)N1C(=O)c3ccccc3C1=O)C(C)(C)C=C2C (configuration not stated)	none
O=c1[nH]nc(CCn2ccnc2-c2ccc(-n3ccnc3)cc2)[nH]1	none
C=C(C)COc1cccc(C(=O)NCCc2nc(C)c3c(n2)CCCC3)c1	none
CCCOc1ccc2oc(=O)c3c(c2c1)CCCN3C(=O)CN1CCCC(C(=O)OCC)C1 (configuration not stated)	none
O=C(Nc1ccc(F)cc1)N1C[C@@H]2C[C@H](C1)c1ccc(NS(=O)(=O)c3cccs3)c(=O)n1C2	none
COc1cc(/C=C2\SC(N3CCCCC3)=NC2=O)cc(OC)c1OC	none
Cc1[nH]nc(-c2ccc(O)c(O)c2O)c1Oc1ccccc1	ST2 inh 42.0%
O=C(CN1C(=O)C2CCCCN2C(=O)c2ccccc21)NCc1ccc(F)cc1 (configuration not stated)	ST2 inh 37%
Cc1ccc2oc(C(=O)OC(CN(C)C)CN(C)C)cc2c1	none
Cc1ccc(N=Cc2c(Nc3ccccc3)nc3c(C)cccn3c2=O)cc1	none
Cc1ccc2nc(-c3cc(N=Cc4ccc([N+](=O)[O-])cc4)ccc3O)[nH]c2c1	ST2 inh 38%
O=C1C2CCCN2C(c2cccc(Cl)c2)N1c1nccs1 (configuration not stated)	none
CN(C)c1ccc(/C=C(\C#N)c2ccc([N+](=O)[O-])cc2)cc1	none
O=C(Nc1cccc(NC(=O)c2ccco2)c1)c1cccc(Br)c1	ST2 inh 53%
O=C(O)CN1C(=O)c2ccc(Br)cc2C1=O	none
N#Cc1c(N=Cc2cccn2-c2ccc(S(N)(=O)=O)cc2)sc2c1CCCC2	none
Nc1c(C(=O)Nc2ccccc2)sc2nc3c(cc12)CCCCC3	none
CC(=O)Nc1ccc(NC(=O)c2ccncc2)cc1	none
Cc1c(Cl)cccc1-n1ncnc1-c1cccc([N+](=O)[O-])c1	ST2 inh 35%
COc1cccc(C(=O)ON=C2C=CC(=O)C=C2)c1	none
CCOc1ccc(N=C2C(=O)N(CN3CCN(c4ccccc4)CC3)c3ccccc32)cc1	none
Cc1cc(C)c(-c2nccn2Cc2cccnc2-n2cncn2)cc1C	none
Cn1c(C(O)(c2ccccc2)c2nc3ccccc3n2C)nc2ccccc21	none
CCOc1ccc(/C=C2\N=C(c3ccc([N+](=O)[O-])cc3)OC2=O)cc1	none
COc1ccc2nc(N=C(N)NC(=O)Cc3ccc(Cl)cc3)nc(C)c2c1	ST2 inh 35%
COc1ccc(-n2c(C)c3c(C)nnc(C)c3c2C)cc1OC	ST2 inh 31%
Oc1ccc(-c2[nH]ncc2Oc2ccccc2)c(O)c1	none
CCOc1ccc(Br)cc1S(=O)(=O)N1CCN(c2nc(C)cc(Nc3ccccc3)n2)CC1	none
CCN1C(=O)/C(=C2\SC(N)=NC2=O)c2cc(Br)ccc21	none
COc1ccc(C2CC(c3ccc(C)cc3)=NN2S(=O)(=O)c2ccccc2)cc1 (configuration not stated)	none
COc1ccc(NC2CCCN(C3CCN(c4ccccc4C)CC3)C2)cc1OC (configuration not stated)	ST2 inh 34%
CCN1CCN(C(=O)c2cc3c(=O)n4cccc(C)c4nc3n2C)CC1	none
CCOCCCNC(=O)CSc1cc(=O)n(C)c2cc(Cl)ccc12	none
COC(=O)c1ccc2c(c1)C(=O)N(c1cccc(C(=O)OCC(C)C)c1)C2=O	none
CCOC(=O)c1cccc(N2C(=O)[C@@H]3C4C=CC([C@@H]3C2=O)C42CC2)c1	none
CCN1C(=O)c2ccc(Br)cc2C1=O	none
CCOc1c(Nc2cc(C)ccc2C)c(=O)c1=O	none
Cn1cc(C(=O)NCC2(c3ccccc3)CCCC2)c2c3ccccc3n(C)c2c1=O	none
CCOC(=O)C1(C/C=C/c2ccccc2)CCCN(C(=O)C2=CC(=O)CC(C)(C)O2)C1 (configuration not stated)	none
Cc1nc2c(ccc3nc(NC(=O)c4ccc5c(c4)OCCO5)sc32)s1	none
COc1ccc(-c2ccc[nH]2)cc1	ST2 inh 42%
CN(CC(=O)Nc1cnccn1)Cc1csc(-c2ccccc2)n1	none
CCCOc1ccc2oc(=O)c3c(c2c1)CCCN3C(=O)CN1CCN(C(=O)c2ccco2)CC1	none
CN(CCCn1cccn1)Cc1ccccn1	none
CCCn1cc(CNC(=O)C2Cc3ccccc3CN2CC)cn1 (configuration not stated)	none
COc1cc(C)nc(N(CC(N)=O)S(=O)(=O)c2ccc(C)cc2)n1	none
COc1c(F)cccc1C(=O)NCC1CCN(C2CCOCC2)C1 (configuration not stated)	none
Cc1cccc(OCCCN2CCCC2)c1	none
COc1ccc(-n2cc3c([N+](=O)[O-])cc([N+](=O)[O-])cc3n2)cc1	none
COc1ccc(/C=C/C#N)cc1OC	none
CCN(CC)CCN(C)Cc1cc(I)c(O)c(OC)c1	ST2 inh 94.0%
COC(=O)C1=C(C)Nc2nc(SC)[nH]c(=O)c2C1c1cccc(F)c1 (configuration not stated)	none
Cn1nnnc1SCCNC(=O)c1ccccc1N1CCOCC1	none
COc1ccc(-n2nc3c(c2NC(=O)c2ccc(S(=O)(=O)N(C)C)cc2)CS(=O)C3)cc1 (configuration not stated)	none
CC(=O)C1=C(C)NC(=O)NC1c1cccc([N+](=O)[O-])c1 (configuration not stated)	none
COc1cc2c3c(c1)C(C)=CC(C)(C)N3C(=O)C2=O	ST2 inh 70.0%
CN(CCc1ccccn1)[C@H]1[C@@H]2OC[C@@H](O2)[C@@H](NCc2ccc(F)cc2)[C@@H]1O	ST2 inh 32.0%
Cc1cc(O)c(C=Nc2cccc(C(=O)O)c2)c(C)c1Cl	none
NS(=O)(=O)c1ccc(Nc2nc(-c3ccccn3)cs2)cc1	none
COC(=O)c1sc2ccccc2c1NC(=O)c1ccc(Cl)s1	none
CC(=O)n1c2ccccc2c2cc([N+](=O)[O-])ccc21	none
CCC1CCCCN1S(=O)(=O)c1ccc2[nH]c(=O)cc(C(=O)O)c2c1 (configuration not stated)	none
CCNc1ccccc1-c1nc2ccccc2[nH]c1=O	none
CCS(=O)(=O)c1ncc(CN(C)CC2CCCCO2)n1Cc1ccccc1 (configuration not stated)	none
O=C1c2ccccc2C(=O)[C@H]2C3c4ccccc4C(c4ccccc43)[C@@H]12	ST2 inh 32%
O=C1Nc2cc(Cl)c(Cl)cc2N(O)N1c1cccc([N+](=O)[O-])c1	none
CN(C)c1ccc(/C=C/c2ccnc3ccccc23)cc1	ST2 inh 43.0%
CN1CCN(C2=NC(=O)/C(=C/c3cccs3)S2)CC1	none
CCC(=O)NC(N)=Nc1nc(C)c2cc(C)ccc2n1	none
CC(C)(C)n1cnc2cc(NCc3ccc(Cl)cc3Cl)ccc21	none
CC(=O)OCCn1nc(-c2ccccc2)c2ccccc2c1=O	none
N#Cc1ccc([N+](=O)[O-])cc1C#N	none
